# The sample as a whole holds a higher share of the strongest signals than the screen did.
# Experiments:
# Assay in all cases: glycan array binding signal (z-score within array); higher = stronger binding
# Settings in all cases: glycan notation: IUPAC condensed, linker removed
# GalNAc(b1-4)GlcNAc = molecular target: GalNAc(b1-4)GlcNAc
# How it was run: (§1)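 The binding signal is a Z-score computed within each array and averaged over linkers. Arrays of the same protein sequence at different concentrations or buffers were also averaged together. Data originate from 3228 arrays in the Consortium for Functional Glycomics database, kept only where the protein sequence was available.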
# [1] = molecular target: GlcNAc(a1-4)Gal(b1-4)GlcNAc(b1-3)Gal(b1-4)Glc
# How it was run: as §1
# [2] = molecular target: GlcNAc(a1-4)Gal(b1-4)GlcNAc(b1-3)Gal(b1-4)GlcNAc(b1-3)Gal(b1-4)GlcNAc
# How it was run: as §1
# [3] = molecular target: GlcNAc(b1-2)Man(a1-3)[GlcNAc(b1-2)Man(a1-6)]Man(b1-4)GlcNAc(b1-4)GlcNAc
# How it was run: as §1
# [4] = molecular target: GlcNAc(b1-2)[GlcNAc(b1-6)]Man(a1-6)[GlcNAc(b1-4)][GlcNAc(b1-2)Man(a1-3)]Man(b1-4)GlcNAc(b1-4)GlcNAc
# How it was run: as §1
# [5] = molecular target: GlcNAc(b1-3)Gal(b1-4)GlcNAc
# How it was run: as §1
# [6] = molecular target: GlcNAc(b1-3)Gal(b1-4)GlcNAc(b1-3)Gal(b1-4)GlcNAc(b1-3)Gal(b1-4)GlcNAc(b1-2)[GlcNAc(b1-3)Gal(b1-4)GlcNAc(b1-3)Gal(b1-4)GlcNAc(b1-3)Gal(b1-4)GlcNAc(b1-6)]Man(a1-6)[GlcNAc(b1-3)Gal(b1-4)GlcNAc(b1-3)Gal(b1-4)GlcNAc(b1-3)Gal(b1-4)GlcNAc(b1-2)Man(a1-3)]Man(b1-4)GlcNAc(b1-4)[Fuc(a1-6)]GlcNAc
# How it was run: as §1
# GlcNAc(b1-6)GalNAc = molecular target: GlcNAc(b1-6)GalNAc
# How it was run: as §1
# [7] = molecular target: Kdn(a2-3)Gal(b1-4)[Fuc(a1-3)]GlcNAc
# How it was run: as §1
# [8] = molecular target: Neu5Ac(a2-3)Gal(b1-3)GalNAc
# How it was run: as §1
# [9] = molecular target: Neu5Ac(a2-3)Gal(b1-3)GlcNAc(b1-2)Man(a1-3)[GlcNAc(b1-4)][Neu5Ac(a2-3)Gal(b1-3)GlcNAc(b1-2)Man(a1-6)]Man(b1-4)GlcNAc(b1-4)GlcNAc
# How it was run: as §1
# [10] = molecular target: Neu5Ac(a2-3)Gal(b1-3)GlcNAc(b1-3)Gal(b1-4)GlcNAc
# How it was run: as §1
# [11] = molecular target: Neu5Ac(a2-3)Gal(b1-3)[Fuc(a1-4)]GlcNAc(b1-3)Gal(b1-3)[Fuc(a1-4)]GlcNAc
# How it was run: as §1
# [12] = molecular target: Neu5Ac(a2-3)Gal(b1-4)GlcNAc(b1-2)Man
# How it was run: as §1
# [13] = molecular target: Neu5Ac(a2-3)Gal(b1-4)GlcNAc(b1-2)Man(a1-3)[Neu5Ac(a2-6)Gal(b1-4)GlcNAc(b1-2)Man(a1-6)]Man(b1-4)GlcNAc(b1-4)GlcNAc
# How it was run: as §1
# [14] = molecular target: Neu5Ac(a2-3)Gal(b1-4)GlcNAc(b1-3)Gal(b1-4)GlcNAc(b1-3)Gal(b1-4)GlcNAc
# How it was run: as §1
# [15] = molecular target: Neu5Ac(a2-3)Gal(b1-4)[Fuc(a1-3)]GlcNAc(b1-3)Gal(b1-4)GlcNAc
# How it was run: as §1
# [16] = molecular target: Neu5Ac(a2-3)Gal(b1-4)[Fuc(a1-3)]GlcNAc(b1-3)Gal(b1-4)[Fuc(a1-3)]GlcNAc(b1-3)Gal(b1-4)[Fuc(a1-3)]GlcNAc
# How it was run: as §1
# [17] = molecular target: Neu5Ac(a2-3)[GalNAc(b1-4)]Gal(b1-4)GlcNAc(b1-3)GalNAc
# How it was run: as §1
# [18] = molecular target: Neu5Ac(a2-6)Gal(b1-4)GlcNAc(b1-2)Man(a1-3)[Neu5Ac(a2-6)Gal(b1-4)GlcNAc(b1-2)Man(a1-6)]Man(b1-4)GlcNAc(b1-4)GlcNAc
# How it was run: as §1
# [19] = molecular target: Neu5Ac(a2-6)Gal(b1-4)GlcNAc(b1-2)Man(a1-6)[GlcNAc(b1-2)Man(a1-3)]Man(b1-4)GlcNAc(b1-4)GlcNAc
# How it was run: as §1
# [20] = molecular target: Neu5Ac(a2-6)Gal(b1-4)GlcNAc(b1-3)Gal(b1-4)GlcNAc(b1-3)Gal(b1-4)GlcNAc(b1-2)Man(a1-3)[Neu5Ac(a2-6)Gal(b1-4)GlcNAc(b1-3)Gal(b1-4)GlcNAc(b1-3)Gal(b1-4)GlcNAc(b1-2)Man(a1-6)]GalNAc
# How it was run: as §1
# [21] = molecular target: Neu5Ac(a2-6)Gal(b1-4)GlcNAc(b1-6)[Gal(b1-3)]GalNAc
# How it was run: as §1
# [22] = molecular target: Neu5Ac(a2-8)Neu5Ac(a2-3)Gal(b1-3)GalNAc(b1-4)[Neu5Ac(a2-8)Neu5Ac(a2-3)]Gal(b1-4)Glc
# How it was run: as §1
# [23] = molecular target: Neu5Ac(a2-8)Neu5Ac(a2-3)[Gal(b1-3)GalNAc(b1-4)]Gal(b1-4)Glc
# How it was run: as §1
# Neu5Ac(b2-6)GalNAc = molecular target: Neu5Ac(b2-6)GalNAc
# How it was run: as §1
# [24] = molecular target: Neu5Gc(a2-8)Neu5Gc(a2-6)Gal(b1-4)GlcNAc
# How it was run: as §1
binder,measurement,setting,value
FimD (Bordetella pertussis) (protein) MPARVISFCGAALAVWAGLAVQPAMAVDPPVDCGRALGLHFWSSASLISDQTPDGTLIGKPVVGRSLLSKSCKVPDDIKEDLSDNHDGEPVDIVLELGSNYKIRPQSYGHPGIVVDLPFGSTEETGIAIYIDFGSSPMQKVGERQWLYPQKGEVLFDVLTINGDNAEVRYQAIKVGPLKRPRKLVLSQFPNLFTYKWVFMRGTSQERVLAQGTIDTDVATSTIDLKTCRYTSQTVSLPIIQRSALTGVGTTLGMTDFQMPFWCYGWPKVSVYMSATKTQTGVDGVALPATGQAAGMASGVGVQLINGKTQQPVKLGLQGKIALPEAQQTESATFSLPMKAQYYQTSTSTSAGKLSVTYAVTLNYD,glycan array binding signal (z-score),GalNAc(b1-4)GlcNAc,1.38
same,glycan array binding signal (z-score),[1],1.99
same,glycan array binding signal (z-score),[2],-0.238
same,glycan array binding signal (z-score),[3],0.004
same,glycan array binding signal (z-score),[4],-0.119
same,glycan array binding signal (z-score),[5],-0.296
same,glycan array binding signal (z-score),[6],1.29
same,glycan array binding signal (z-score),GlcNAc(b1-6)GalNAc,-0.117
same,glycan array binding signal (z-score),[7],-0.279
same,glycan array binding signal (z-score),[8],0.041
same,glycan array binding signal (z-score),[9],-0.459
same,glycan array binding signal (z-score),[10],-0.268
same,glycan array binding signal (z-score),[11],-0.191
same,glycan array binding signal (z-score),[12],1.16
same,glycan array binding signal (z-score),[13],-0.107
same,glycan array binding signal (z-score),[14],0.504
same,glycan array binding signal (z-score),[15],0.96
same,glycan array binding signal (z-score),[16],-0.135
same,glycan array binding signal (z-score),[17],0.943
same,glycan array binding signal (z-score),[18],0.115
same,glycan array binding signal (z-score),[19],-0.065
same,glycan array binding signal (z-score),[20],1.34
same,glycan array binding signal (z-score),[21],-0.022
same,glycan array binding signal (z-score),[22],1.36
same,glycan array binding signal (z-score),[23],-0.095
same,glycan array binding signal (z-score),Neu5Ac(b2-6)GalNAc,-0.348
same,glycan array binding signal (z-score),[24],-0.611

# Source: the supplement of paper PMC8728848
